An excerpt weighted towards active compounds, which were near 2.8% of everything screened.
PP1 counter: PP1-alpha phosphatase inhibitors, primary screen, counter-screen for PP5 inhibitor project, biochemical, fluorescence, OMFP substrate, single point | Serine/threonine-protein phosphatase PP1-alpha catalytic subunit (Homo sapiens), P62136 | inhibition, % at 6.7 µM | purified PP1alpha | 320,000 tested, 0.9% active;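 active = inhibition above the mean inhibition of all tested compounds plus 3 SD, computed separately for each screening campaign, cut at about 15% in these data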
Target sequence (P62136 whole entry, looked up): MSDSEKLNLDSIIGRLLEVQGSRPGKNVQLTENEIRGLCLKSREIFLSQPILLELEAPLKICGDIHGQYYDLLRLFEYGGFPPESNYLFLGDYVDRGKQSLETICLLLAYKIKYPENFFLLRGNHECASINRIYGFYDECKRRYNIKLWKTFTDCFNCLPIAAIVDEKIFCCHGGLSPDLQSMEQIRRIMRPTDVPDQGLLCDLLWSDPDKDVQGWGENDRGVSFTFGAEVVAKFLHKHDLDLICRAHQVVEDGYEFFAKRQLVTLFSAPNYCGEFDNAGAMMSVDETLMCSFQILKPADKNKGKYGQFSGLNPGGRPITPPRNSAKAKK
PP5 primary: PP5 phosphatase inhibitors, primary screen, biochemical, fluorescence | Serine/threonine-protein phosphatase 5 (Homo sapiens), P53041 | 320,000 tested, 0.18% active | purified PP5c, OMFP substrate fluorescence | inhibition, % at 6.7 µM;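 active = inhibition above the campaign's mean inhibition across all tested compounds plus 3 SD, cut at about 9.5% in these data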
Rev-erbA mod: modulators of Rev-erb alpha DNA binding, primary screen, biochemical, FITC-DNA, fluorescence polarization, uHTS; activity, % at 10 µM; Nuclear receptor subfamily 1 group D member 1 (Homo sapiens), P20393; 370,000 tested, 0.79% active; Rev-erbα–FITC-DNA binding, 90 min; AID 1259318, 2017;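 active = activity above about 14%, limit read from the data; passing the limit was not always enough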
JMJD2C inh: inhibitors of GASC-1 histone demethylase, primary screen, biochemical, fluorescence, DELFIA europium; Lysine-specific demethylase 4C (Homo sapiens), Q9H3R0; GST-JMJD2C(1-420) H3K9me3 demethylation; inhibition, % at 2.35 µM; 330,000 tested, 0.069% active; AID 2099, 2009;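 active = more than half of a compound's replicate wells show inhibition beyond 50%, single wells judged on their own value; inconclusive = some, but no more than half, of replicates pass 50% inhibition; inactive = no replicate passes 50% inhibition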;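 note: signal counts dimethyl H3K9 product captured on neutravidin plate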
KLK7 zymogen act: proKLK7 zymogen activators, primary screen, biochemical, fluorescence intensity; Kallikrein-7 (Homo sapiens), P49862; purified proKLK7, EDANS-DABCYL substrate fluorescence; 100% is mature enzyme control, 0% vehicle; activation, % at 7 µM; 370,000 tested, 0.9% active;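 active = activation above the mean of all tested compounds plus 3 SD, computed per campaign excluding outliers beyond control limits, cut at about 13% in these data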
PG9 binder: binders of HIV-1 gp120 antibody PG9, primary screen, biochemical, TR-FRET | HIV-1 gp120 / PG9 antibody interaction | TR-FRET gp120-PG9 antibody binding | inhibition, % at 6.7 µM | 360,000 tested, 0.43% active; in the data active = inhibition above about 8.5%
PP1 inh confirm: PP1 phosphatase inhibitors, confirmation, biochemical, fluorescence, OMFP substrate, triplicate. purified PP1alpha. shares compounds with PP1 counter. 1,900 tested, 52% active. inhibition, % at 6.7 µM. AID 2358, 2010;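 active = mean PP1 inhibition above a set limit taken from the earlier primary screen, cut at about 15% in these data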
PP5 counter: PP5 phosphatase inhibition by PP1 hits, confirmation, counter-screen for PP1 inhibitor project, biochemical, fluorescence, triplicate; shares compounds with PP1 counter; purified PP5c, OMFP fluorescence; inhibition, % at 6.7 µM; 1,900 tested, 4% active;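 active = mean PP5 inhibition over triplicate wells above about 9.5% taken from the earlier PP1 screen, limit read from the data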
Of the large screens only hits and unclear results are named; the others gave an inactive call (follow-up assays come after a bar, where shown).

CCCCc1cc(=O)oc2cc(OC(C)C(=O)NCC3CCC(C(=O)O)CC3)c(Cl)cc12 (stereo not drawn)	PP1 counter 54, JMJD2C inh inconclusive | PP1 inh confirm inactive | PP5 counter inactive
NS(=O)(=O)c1ccc(N/N=C/c2cn(-c3ccccc3)nc2-c2cccs2)c([N+](=O)[O-])c1	PP1 counter 26 | PP1 inh confirm 26 | PP5 counter inactive
O=C(Cc1cn(Cc2ccccc2)c2ccccc12)Nc1ccc(Nc2cccnc2)c(Br)c1	none (no result: PP1 counter, PP5 primary, JMJD2C inh)
CCCCCCc1cc2cc(S(=O)(=O)c3ccc(Cl)cc3)c(=O)oc2cc1O	none
Cc1ccc(NC(=O)CSc2nc(NS(=O)(=O)c3ccccc3)cc(=O)[nH]2)cc1	PP1 counter 22 (no result: Rev-erbA mod, KLK7 zymogen act, PG9 binder) | PP1 inh confirm inactive | PP5 counter inactive
Cn1c2ccccc2c2cnn(CC(=O)Nc3ccc(Cl)cc3)c(=O)c21	PP1 counter 18 | PP1 inh confirm inactive | PP5 counter inactive
COC(=O)[C@]12C[C@H](CC(=O)NCc3cccs3)C(=O)N(Cc3ccc(Cl)cc3Cl)C1=C[C@H](C(C)(C)C)O[C@@H]2C	none (no result: PP1 counter, PP5 primary, JMJD2C inh, PG9 binder)
CCc1ccc(NC(=O)Cn2ncc3c4ccccc4n(C)c3c2=O)cc1	PP1 counter 24 | PP1 inh confirm 22 | PP5 counter inactive
O=C(N/N=C/c1ccc([N+](=O)[O-])o1)c1cc(-c2ccc(-c3ccccc3)cc2)nc2ccccc12	PP1 counter 27 | PP1 inh confirm 29 | PP5 counter inactive
Cc1cccc(C)c1Nc1nnc(SCC(=O)Nc2cc(S(=O)(=O)N3CCCCC3)ccc2Cl)s1	PP1 counter 24 | PP1 inh confirm 21 | PP5 counter inactive
COc1cc(CO)ccc1OCC(=O)N1CCc2ccccc21	none
COC(=O)CC[C@@H](/C=C/C(=O)OC(C)(C)C)Sc1ccc(C(C)(C)C)cc1	none (no result: PP1 counter, PP5 primary, JMJD2C inh, PG9 binder)
CC(C)=CCc1c(O)cc2oc3c(CC=C(C)C)c(O)c(O)c(CC=C(C)C)c3c(=O)c2c1O	PP1 counter 39 | PP1 inh confirm 33 | PP5 counter inactive
COc1cc(/C=N/NC(=O)c2ccccc2O)ccc1OCC(=O)Nc1ccccc1	PP1 counter 18 | PP1 inh confirm 16 | PP5 counter inactive
Cc1c([N+](=O)[O-])cc(S(=O)(=O)Nc2ccc(-c3ccc(N4CCCC4)nn3)cc2)cc1[N+](=O)[O-]	PP1 counter 19 | PP1 inh confirm 21 | PP5 counter inactive
CCCCNC(=O)OC1CCC12CCC(c1ccccc1)CC2 (stereo not drawn)	none (no result: PP1 counter, PP5 primary, JMJD2C inh, PG9 binder)
O=C(N/N=C/c1ccc(F)cc1)c1cc(-c2ccco2)nc2ccccc12	PP1 counter 19 | PP1 inh confirm inactive | PP5 counter inactive
O=C(NCc1cccs1)c1cc2c(s1)-c1ccccc1OC2	none
O=C(O)C1CSCN1 (stereo not drawn)	none (no result: PP1 counter, PP5 primary, JMJD2C inh, KLK7 zymogen act, PG9 binder)
Nc1nnnn1/N=C/c1ccc(O)cc1	none
Cc1ccc(-c2nc3ccccc3s2)cc1NC(=O)c1ccc2c(c1)OCO2	none
CC(=O)Nc1sc2c(c1-c1nc3ccccc3s1)CCN(C(C)C)CC2	none (no result: PP1 counter, PP5 primary, JMJD2C inh, KLK7 zymogen act, PG9 binder)
C=CC(=O)NC1CCCCN(C)C1=O (stereo not drawn)	none (no result: PP1 counter, PP5 primary, JMJD2C inh)

Compound activity deposited in PubChem BioAssay by several laboratories.
